# Assay outcomes: PubChem, several laboratories
# Hits are enriched below; roughly 2.3% of the tested compounds scored in any of these assays.
# SENP8 block-1: blocks the human protease SENP8; inhibition, % at 10 µM; Q96LD8; 1.2% of 330,000 active; purified SENP8, Z-RLRGG-aminoluciferin cleavage, luminescence; in the data active = inhibition above about 50%
# Target sequence (Q96LD8 whole entry, looked up): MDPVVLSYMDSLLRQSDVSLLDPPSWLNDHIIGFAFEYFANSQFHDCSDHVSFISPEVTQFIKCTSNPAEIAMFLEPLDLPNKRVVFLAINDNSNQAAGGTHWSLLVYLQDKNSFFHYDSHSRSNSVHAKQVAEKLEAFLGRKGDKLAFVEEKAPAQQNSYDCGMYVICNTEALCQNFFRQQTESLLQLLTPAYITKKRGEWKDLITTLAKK
# SENP8 block-2: blocks human SENP8 cleavage of Nedd8 substrate. Q96LD8. recombinant SENP8, Nedd8 substrate fluorescence. inhibition, % at 20 µM. 0.64% of 360,000 active. AID 602440; in the data active = inhibition mostly above about 40%, no sharp cut-off; inactive = mostly below about 27%
# SENP6 block: SENP6 protease inhibition; inhibition, % at 10 µM; Recombinant SENP6 catalytic domain, aminoluciferin luminescence; Q9GZR1; 1.8% of 330,000 active;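 active = inhibition above about 50% at the single tested dose, limit read from the data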;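 note: plate controls were DMSO wells with enzyme for no effect and DMSO wells lacking enzyme for full effect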
# LGR2 inh: inhibitors of bursicon-induced Drosophila LGR2 receptor cAMP signaling; HEK293 LGR2, CRE-luciferase, bursicon-stimulated, 4 h; inhibition, % at 9.99 µM; 0.35% of 380,000 active; AID 720647;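 active = drop in luminescence signal, shown as inhibition above about 50% in the replicate tests, limit read from the data, passing the limit was not always enough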;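 note: agonist challenge used bursicon conditioned medium at about half maximal strength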
# HSP90 inh: inhibitors of HSP90 luciferase refolding in rabbit reticulocyte lysate; inhibition, % at 5.6 µM; AID 1789; 0.91% of 290,000 active; luciferase refolding luminescence, 3 h;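 active = inhibition above the screen-wide mean plus 3 SD, computed separately per campaign, cut at about 16% in these data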;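 note: 0% = DMSO wells and 100% = 60 µM geldanamycin wells; inhibitors lower the luminescence because luciferase stays unfolded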
# SENP7 block: blocks the human protease SENP7; inhibition, % at 5 µM; recombinant SENP7, Z-RLRGG-aminoluciferin luminescence, 40 min; 1.5% of 330,000 active;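 active = inhibition above about 50% at the single test dose, limit read from the data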;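 note: plate controls were DMSO with enzyme for no effect and no enzyme buffer wells for full effect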
# Target sequence (Q9BQF6 706-1050 limits assumed): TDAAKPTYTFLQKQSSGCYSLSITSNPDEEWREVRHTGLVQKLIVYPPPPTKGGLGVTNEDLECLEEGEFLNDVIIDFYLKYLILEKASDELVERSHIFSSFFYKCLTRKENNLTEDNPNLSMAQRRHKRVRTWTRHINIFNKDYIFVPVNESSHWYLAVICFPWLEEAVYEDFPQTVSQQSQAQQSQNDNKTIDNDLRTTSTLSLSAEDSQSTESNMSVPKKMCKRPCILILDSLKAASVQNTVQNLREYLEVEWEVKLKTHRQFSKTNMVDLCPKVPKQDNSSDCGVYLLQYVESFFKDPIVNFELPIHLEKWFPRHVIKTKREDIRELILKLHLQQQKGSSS
# SENP8 conf: confirmation of human SENP8 protease inhibitors | shares compounds with SENP7 block | AID 488912 | Recombinant SENP8, Z-RLRGG-aminoluciferin luminescence, 60 min | 40% of 6,200 active | inhibition, % at 12.5 µM;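 active = mean inhibition across replicates above about 50%, limit read from the data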
# SENP6 confirm: confirmation of human SENP6 protease inhibitors | recombinant SENP6, Z-RLRGG-aminoluciferin luminescence | AID 488915 | shares compounds with SENP7 block | inhibition, % at 12.5 µM | 58% of 6,200 active
# SENP7 confirm: confirmation of human SENP7 protease inhibitors; shares compounds with SENP7 block; recombinant SENP7, Z-RLRGG-aminoluciferin luminescence, 40 min; inhibition, % at 12.5 µM; 69% of 6,200 active; AID 488917
# Casp3 SENP sel: caspase-3 inhibition (SENP selectivity assay); shares compounds with SENP7 block; purified caspase-3, Z-DEVD-aminoluciferin luminescence, 60 min; inhibition, % at 12.5 µM; 60% of 6,200 active;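 active = mean inhibition above about 50%, limit read from the data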;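 note: plate controls were enzyme with DMSO for no effect and wells without caspase-3 for full effect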
# SENP luc ctr: luminescence interference (SENP counter-screen) | shares compounds with SENP7 block | AID 488919 | inhibition, % at 12.5 µM | Pre-incubated SENP8/Z-RLRGG-aminoluciferin, luciferase luminescence interference | 39% of 6,200 active;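 active = mean inhibition above about 50% when retested at one dose, limit read from the data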;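 note: plate controls were DMSO wells with completed reaction for no effect and substrate without enzyme for full effect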
# The depositor's hits bear a star; / = no result given.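 Rule for the calls, unless noted: active = mean inhibition above about 50% in the one-dose retest (limit read from the data); inactive = the rest.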
SMILES,SENP8 block-1,SENP8 block-2,SENP6 block,LGR2 inh,HSP90 inh,SENP7 block,SENP8 conf,SENP6 confirm,SENP7 confirm,Casp3 SENP sel,SENP luc ctr
COc1cccc(-c2nnc(-c3ccc(C)o3)o2)c1,38.9,-299.3,17.6,/,8.3,56.5*,62.5*,64.5*,89.1*,82.3*,74.0*
CC(C)CC#Cc1ccc2c(c1)O[C@@H](CN(C)C(=O)Cc1cccnc1)[C@H](C)CN([C@H](C)CO)S2(=O)=O,/,/,/,-5.6,/,/,/,/,/,/,/
S=C(Nc1ccc2nsnc2c1)N1CCCC1,57.0*,-51.6,82.6*,-90.8,11.1,53.9*,5.8,28.5,23.8,69.9*,66.7*
CO[C@H](CN(C)S(=O)(=O)c1ccc(C)cc1)[C@@H](C)CN(Cc1ccccc1Cl)[C@H](C)CO,/,/,/,6.9,/,/,/,/,/,/,/
Nc1nc2c(-c3ccc(Br)cc3)nnn2c2ccccc12,-7.1,-286.3,-4.6,-20.2,-1.2,69.9*,-0.9,2.2,-1.3,-0.3,-3.7
Cc1cccc(NC(=O)C[C@H]2CC[C@H]3[C@@H](COc4ccc(NC(=O)C5CCC5)cc4C(=O)N3C)O2)c1,/,/,/,5.4,/,/,/,/,/,/,/
COc1ccc(N=CC2=C(O)c3ccccc3C2=O)c(OC)c1,94.8*,50.1*,90.5*,/,33.3*,99.4*,52.9*,96.4*,102.3*,88.5*,3.2
CCOC(=O)c1sc(Nc2nc3ccc(OC)cc3s2)cc1C,-3.1,-391.8,-0.2,-27.8,1.3,7.1,/,/,/,/,/
CCC(=O)Nc1ccc2c(c1)C(=O)N(C)C[C@H](OC)[C@H](C)CN(C(=O)c1ccccc1F)[C@H](C)CO2,/,/,/,-4.8,/,/,/,/,/,/,/
COc1ccc(C2=NN(C(C#N)c3ccc(OC)c(OC)c3)C(c3ccccc3)C2)cc1 (stereo not drawn),28.8,-1.8,74.6*,/,-2.8,65.3*,6.5,2.8,22.6,23.9,20.7
O=c1c2ccccc2oc2ccc(-c3ccc4[nH]ccc4c3)cc12,43.8,-81.3,53.4*,-60.9,/,47.6,16.7,36.5,57.1*,18.2,16.8
CN(C)C(=O)C[C@H]1CC[C@@H]2[C@H](COc3ccc(NC(=O)c4ccc(F)cc4)cc3C(=O)N2C)O1,/,/,/,-11.3,/,/,/,/,/,/,/
CCCN1C[C@H](C)[C@@H](OC)CN(C)C(=O)c2cc(NC(=O)c3ccno3)ccc2OC[C@@H]1C,/,/,/,11.3,/,/,/,/,/,/,/
CCOc1cccc(CNCCO)c1OCc1ccc(Cl)cc1Cl,-4.0,13.7,-18.9,25.5,2.9,1.7,/,/,/,/,/
N=C1SCC(=O)N1c1nc(-c2ccccc2)cs1,89.3*,9.6,96.1*,/,-2.1,86.6*,-5.3,3.8,-5.9,42.0,-5.0
COc1ccc(NC(=O)c2ccc3nc(C)sc3c2)cc1,-25.5,9.7,10.3,-58.8,-4.8,13.2,/,/,/,/,/
CSc1nc2ccc(NC(=O)c3cc4ccccc4o3)cc2s1,69.3*,-183.7,4.6,-44.9,-3.3,93.2*,-4.8,59.6*,84.5*,42.3,-0.2
O=C(O)c1ccc(C=NN2CCCCCC2)cc1,/,13.6,/,-50.6,/,/,/,/,/,/,/
c1cncc(-c2nc3cc4ccccc4cc3[nH]2)c1,89.2*,-262.6,89.8*,-24.5,2.4,0.9,86.7*,89.3*,100.1*,88.5*,61.7*
COc1ccc(NC(=O)c2cc([N+](=O)[O-])ccc2O)cc1,95.5*,29.0,99.6*,96.0*,80.9*,99.7*,-24.9,101.3*,104.2*,100.1*,100.1*
O=C(N/N=C/c1ccc(OC2CSC2)cc1)c1ccccc1,51.8*,14.6,62.4*,/,-3.8,0.5,6.8,2.6,9.8,25.2,-6.0
O=C(N[C@@H]1CC[C@H](CCn2cc(Cc3ccccc3)nn2)O[C@@H]1CO)c1cnccn1,/,/,/,5.7,/,/,/,/,/,/,/
Cc1ccnc(NC(=O)Nc2ccc(F)cc2)c1,29.8,19.9,70.6*,/,-1.0,41.6,16.9,30.9,41.9,21.8,3.4
CO[C@@H]1CN(C)C(=O)c2cc(NC(=O)C3CCC3)ccc2OC[C@@H](C)N(C(=O)NC(C)C)C[C@@H]1C,/,/,/,8.9,/,/,/,/,/,/,/
CCOCCCNC1=C(Cl)C(=O)c2ccccc2C1=O,46.6,47.4*,75.2*,-37.5,5.9,53.5*,5.0,32.9,2.1,5.0,3.5
SMILES,SENP8 block-1,SENP8 block-2,SENP6 block,LGR2 inh,HSP90 inh,SENP7 block,SENP8 conf,SENP6 confirm,SENP7 confirm,Casp3 SENP sel,SENP luc ctr
O=C(Nc1cccc(F)c1)Nc1ccc2c(c1)CCC2,-33.5,7.8,62.6*,-111.8,-5.2,72.0*,-13.4,-28.9,77.6*,29.4,17.9
CN(C)C(=O)c1nc2ccccc2s1,1.2,13.3,-18.0,-24.6,0.2,14.1,/,/,/,/,/
C=CCc1ccc(OCCCCOc2ccc(C(=O)O)cc2)c(OC)c1,-8.4,9.5,-5.2,7.6,-1.4,-9.0,/,/,/,/,/
COc1cc(OC)cc(C(=O)Nc2ccc(Nc3ccccc3)cc2)c1,60.3*,2.8,79.5*,-31.0,-6.4,58.0*,65.1*,61.3*,84.6*,32.0,21.1
CCc1ccc(-c2csc(NC(=O)C3=COCCO3)n2)cc1,36.4,-7.8,60.1*,-52.6,/,29.6,36.6,32.4,72.8*,16.3,7.2
CC(=O)c1sc(Nc2ccccc2)nc1C,/,-352.2,/,-12.4,/,/,/,/,/,/,/
Cc1ccc(NC(=O)c2ocnc2C)cc1Cl,60.5*,14.3,81.2*,-31.8,2.0,83.3*,76.4*,76.6*,94.0*,83.0*,46.7
CCCNC(=O)N1C[C@H](C)[C@H](OC)CN(C)C(=O)c2cc(NC(=O)CCC)ccc2OC[C@H]1C,/,/,/,2.1,/,/,/,/,/,/,/
Cc1ccccc1-c1cc(-c2ccccc2O)n[nH]1,70.8*,15.8,83.5*,/,-2.7,82.8*,86.3*,84.7*,93.9*,42.1,61.5*
CC(=O)Nc1nc2c(F)cccc2s1,3.3,-1.9,-4.4,-5.7,-1.5,-0.1,/,/,/,/,/
Nc1nonc1C(=O)NCCNS(=O)(=O)c1ccc(Br)cc1,-4.3,9.3,-31.2,4.2,0.9,90.0*,-4.1,2.3,7.9,6.2,-1.6
Cc1cc(/C=C2\SC(=S)N(C)C2=O)c(C)n1-c1cccc(O)c1,79.9*,16.0,90.0*,-63.1,8.4,59.9*,4.7,25.7,27.1,7.5,13.4
